Results filed as inconclusive are left out. Where a call stands in place of a potency, no number is given. The source made the active and inactive calls. Calls come from the whole dose curve.

For this test, the target named is Beta-2 adrenergic receptor (Homo sapiens) (UniProt P07550). Description: Adrenergic beta2 receptor (ADRB2) small molecule agonists, cell-based qHTS assay (AID 1963593).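 Note: CHO cells stably overexpressing human ADRB2.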 In short, it runs like this:
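CHO cells stably over-expressing ADRB2 were plated overnight at 37C, then dosed with compounds plus a stimulation mix containing 100uM IBMX and 25uM Ro-20-1724 for 0.5hr at room temperature. cAMP was measured by HTRF competition, 1hr.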

Sequence of Beta-2 adrenergic receptor (Homo sapiens) (P07550 whole entry, looked up): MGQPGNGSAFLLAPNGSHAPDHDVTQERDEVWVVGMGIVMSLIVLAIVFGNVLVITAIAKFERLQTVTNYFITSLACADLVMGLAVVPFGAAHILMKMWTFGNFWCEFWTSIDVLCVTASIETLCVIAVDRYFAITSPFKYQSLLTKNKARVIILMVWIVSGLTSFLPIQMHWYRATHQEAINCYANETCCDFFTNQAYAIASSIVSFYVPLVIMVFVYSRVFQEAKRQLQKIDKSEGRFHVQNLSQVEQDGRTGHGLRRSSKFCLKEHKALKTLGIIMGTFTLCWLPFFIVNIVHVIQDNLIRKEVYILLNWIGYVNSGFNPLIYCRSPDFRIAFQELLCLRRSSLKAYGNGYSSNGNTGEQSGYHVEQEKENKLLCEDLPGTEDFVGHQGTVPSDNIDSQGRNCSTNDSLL

On to `CCCCCCCCCC=O`, for which the Potency result was “inactive”.
`O=C1c2ccccc2C(=O)C1c1ccccc1`: the Potency entry was “inactive”.
The result for `CC(C)C[C@@H](N)C(=O)O` reads “inactive”.
The result for `CC(C(=O)O)c1cccc(Oc2ccccc2)c1` (centres undefined) reads “inactive”.
The same measure for `C=C(C)C(=O)OCCCC`: “inactive”; for `N#CCC(=O)NN`: “inactive”.
As to `O=C(OCc1ccccc1)C(=O)OCc1ccccc1`, the Potency entry was “inactive”.
The same measure for `CC(C)NNC(=O)c1ccncc1`: “inactive”; for `FC(F)(F)C(F)(F)C(F)(F)C(F)(F)CCI`: “inactive”; for `NC(=O)c1ccccc1[N+](=O)[O-]`: “inactive”.
The same measure for `CCCCCCCCCOC(C)=O`: “inactive”.
The same measure for `CCCCCCCCCCCCCCCCCl`: “inactive”.
On to `CCCCC(CC)CN1C(=O)C2C3C=CC(C3)C2C1=O` (centres undefined), for which the Potency entry was “inactive”.
`Cc1[nH]cnc1CN1CCc2c(c3ccccc3n2C)C1=O`: the Potency result is “inactive”.
Turning to `CC1(C)[C@H]2CC[C@]1(C)C(=O)C2`, the Potency result is “inactive”.
The result for `CC(=O)N(CC(O)CN(C(C)=O)c1c(I)c(C(=O)NCC(O)CO)c(I)c(C(=O)NCC(O)CO)c1I)c1c(I)c(C(=O)NCC(O)CO)c(I)c(C(=O)NCC(O)CO)c1I` (centres undefined) reads “inactive”; that for `CCN(CC)CCNC(=O)c1cc(S(C)(=O)=O)ccc1OC`, “inactive”; that for `N=C1N=C(N)c2ccccc21`, “inactive”.
The result for `CN1Cc2cc(C(=O)N3CCC(C4CCNCC4)CC3)ccc2N[C@@H](CC(=O)O)C1=O` reads “inactive”; that for `C[C@@H]1C[C@H]2[C@@H]3CCC4=CC(=O)C=C[C@]4(C)[C@@]3(F)[C@@H](O)C[C@]2(C)[C@@]1(O)C(=O)COP(=O)(O)O`, “inactive”.
On to `O=C1OCCN1/N=C/c1ccc([N+](=O)[O-])o1`, for which the Potency entry was “inactive”.
The same measure for `Nc1ccc(S(=O)(=O)NCc2ccccc2)cc1`: “inactive”; for `Cc1cc(C(=O)O)ccc1[N+](=O)[O-]`: “inactive”; for `CC(=O)CC(C)C`: “inactive”.
For `CCOCC(O)COc1ccc(NC(=O)CC[S+](C)C)cc1` (centres undefined), the Potency entry was “inactive”.
The result for `c1ccc(CNc2ncnc3nc[nH]c23)cc1` reads “inactive”; that for `COc1ncnc(NS(=O)(=O)c2ccc(N)cc2)c1OC`, “inactive”; that for `COc1cc(O)cc(O)c1`, “inactive”.
Take `CCCCCCCCc1ccc(S(=O)(=O)O)cc1`: the Potency entry was “inactive”.
For `O=C(Cn1ccnc1[N+](=O)[O-])NCCO`, the Potency entry was “inactive”.
The same measure for `COc1cccc(-c2ccc(/C=C\CN3CCCCCC3)cc2Cl)c1`: “inactive”.
Turning to `CCCCC1CCCCC(=O)O1` (centres undefined), the Potency result was “inactive”.
As for `CCCCC(CC)COC(=O)COc1ccc(Cl)cc1Cl` (centres undefined), the Potency result is “inactive”.
For `CCCCc1ccc2c(n1)[C@@H](c1ccc(OC)cc1C[C@H](C)C(=O)O)[C@H](C(=O)O)[C@H]2c1ccc2c(c1)OCO2`, the Potency result is “inactive”.
The same measure for `Cc1ccsc1/C=C/C1=NCCCN1C`: “inactive”; for `CC(C)(C)C(=O)/C=C/c1ccc(Cl)cc1`: “inactive”; for `Nc1nc2c(ncn2COCCO)c(=O)[nH]1`: “inactive”.
For the compound `Cc1c[nH]c2ccccc12`, the Potency result is “inactive”.
With `CCCCC(CC)COC(=O)CCCCCCCCC(=O)OCC(CC)CCCC` (centres undefined), the Potency entry is “inactive”.
As to `O=c1c(O)c(-c2ccc(O)cc2O)oc2cc(O)cc(O)c12`, the Potency entry is “inactive”.
The same measure for `CCCCCCCCCCCc1ccccc1`: “inactive”; for `CCCCCC[C@@H](CCC)C(=O)O`: “inactive”.
The same measure for `CCOC(=O)[C@H](O)[C@@H](O)C(=O)OCC`: “inactive”; for `O=C1CCCCCCCCCCOCCCCO1`: “inactive”.

For the origin of these results see PubChem BioAssay (Tox21).
